A selection: hits, their analogues and other compounds. The true share with any hit is near 6.6%.
KB-V1 cytotox: qHTS assay for MDR1-selective chemotherapeutics: Primary screen using the drug-selected MDR subline cells KB-V1 | AID 1347076, 2019 | KB-V1 MDR cells viability, CellTiter-Glo, 72 h | 400,000 tested, 3.4% active | Potency, µM (series often up to 46.1 µM), hits mostly cytotoxic; also: % is scaled to controls: 0 for no effect and ±100 for the full control effect; nearly all actives have a fitted effect of over 60% in size
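Compound-treated KB-V1 multidrug-resistant cells, 72 h, 37 degrees C; viability by CellTiter-Glo. Fitted qHTS curves give the values.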
RGS4 inhibitor: Inhibitors of Regulator of G Protein Signaling (RGS) 4: qHTS | Transcreener GDP fluorescence polarization, RGS4-accelerated GTP hydrolysis | Potency, µM (doses to about 114 µM), for the others: top-dose activity change, negative = inhibition, actives largely listed as inhibitors | 390,000 tested, 0.039% active | AID 504845, 2011; also: % is scaled to controls: 0 for no effect and ±100 for the full control effect; nearly all actives have a fitted effect of over 75% in size
Target sequence (P49798 whole entry, looked up): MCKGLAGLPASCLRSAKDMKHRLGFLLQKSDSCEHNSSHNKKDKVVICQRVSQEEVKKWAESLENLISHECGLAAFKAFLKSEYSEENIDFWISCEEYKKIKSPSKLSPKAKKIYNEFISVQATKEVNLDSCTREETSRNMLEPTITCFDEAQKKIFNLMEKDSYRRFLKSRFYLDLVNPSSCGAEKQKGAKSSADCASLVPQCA
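MLSMR compounds (23 nl, pin-transferred) preincubated 10 min at room temperature with a 500nM (2x) first reagent, then RGS4 at 900nM (2x) plus Transcreener GDP mix added; fluorescence polarization (620/688 nm) read before and after 90 min at 30 °C.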
TSG101-PTAP inh: qHTS Assay for Iinhibitors of HIV-1 Budding by Blocking the Interaction of PTAP/TSG101; Potency, µM (doses to about 115 µM), inactives show at the highest dose activity change, negative = inhibition, usual class: inhibitors; 340,000 tested, under 10 active; Fluorescence polarization, FITC-PTAP peptide / Tsg101 binding; AID 493005, 2010; active = well fitted inhibition curve with a large enough effect in the main read-out, with a control signal flat, not every such curve was filed as active; inconclusive = small, poorly fitted or top-dose-only effect, or effect the other way, or a change in a side signal; inactive = no such curve, though single readings can be large or run the other way; also: % of control where 0% means no effect
Target sequence (Q99816 whole entry, looked up): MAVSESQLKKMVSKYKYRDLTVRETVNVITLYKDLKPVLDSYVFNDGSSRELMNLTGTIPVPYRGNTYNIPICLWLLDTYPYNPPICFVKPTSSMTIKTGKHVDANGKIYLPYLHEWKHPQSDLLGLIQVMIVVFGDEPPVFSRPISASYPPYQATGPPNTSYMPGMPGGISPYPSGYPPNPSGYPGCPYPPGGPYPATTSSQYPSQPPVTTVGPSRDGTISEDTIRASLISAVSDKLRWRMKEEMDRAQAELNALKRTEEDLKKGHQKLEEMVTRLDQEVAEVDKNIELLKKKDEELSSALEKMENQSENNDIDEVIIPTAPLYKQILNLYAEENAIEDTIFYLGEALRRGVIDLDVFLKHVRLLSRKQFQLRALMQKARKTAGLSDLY
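Fluorescence polarization binding of Tsg101 binding domain (10 uM final) to FITC-labeled PTAP peptide (50 nM final) in HEPES pH 7.5 buffer with NaCl, Tween 20, EDTA, TCEP. Compounds added before peptide; binding 20 min at RT.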
KB-3-1 tox: qHTS assay for MDR1-selective chemotherapeutics: Primary screen using the parental adenocarcinoma cell KB-3-1; KB-3-1 viability, CellTiter-Glo ATP luminescence, 72 h; Potency, µM (top dose mostly 46.1 µM), actives largely listed as cytotoxic; 400,000 tested, 1.4% active; also: % is scaled to controls: 0 for no effect and ±100 for the full control effect; nearly all actives have a fitted effect of over 60% in size
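Screening of KB-3-1 cells (DMEM, 10% FBS, phenol-red free) ran from lowest to highest compound concentration; after 72 h at 37 °C viability was read luminescently and curves fitted.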
SW480 rereplic: A quantitative high throughput screen for small molecules that induce DNA re-replication in SW480 colon adenocarcinoma cells. SW480 DNA re-replication, Hoechst DNA content imaging, 48 h. Potency, µM (top dose mostly 46.1 µM), without a hit: at the top dose re-replication activation, hits mostly activators. 340,000 tested, 1.8% active; also: % of control where 0% means no effect; nearly all actives have a fitted effect of over 55% in size
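First, 250 cells per well were seeded. Next, compound or vehicle (23 nL) was pinned in, plates sat 48 hr at 37 C. Finally Hoechst was added for 40 min before fluorescence scanning.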
MCF10A rerep: A quantitative high throughput screen for small molecules that induce DNA re-replication in MCF 10a normal breast cells; MCF 10A DNA re-replication, Hoechst nuclear intensity, 48 h; Potency, µM (top dose mostly 46.1 µM), for the others: top-dose activity, positive = re-replication, usual class: activators; 350,000 tested, 2.9% active; also: % of control where 0% means no effect; nearly all actives have a fitted effect of over 50% in size
Numbers without * were called inactive; i = inactive; ? = inconclusive; . = no result given; ! = a repeat was not active; [ ] = remark or other dose. Unless noted, calls follow the shape of the dose curve; as a rule, active = well fitted curve in the direction sought with a large enough effect; inconclusive = small, poorly fitted or top-dose-only effect, or another doubt; inactive = no such curve, though single readings can be large; an effect the other way counts as inactive or inconclusive. Potency is read from the fitted curve at half-maximal effect.

SMILES	KB-V1 cytotox	RGS4 inhibitor	TSG101-PTAP inh	KB-3-1 tox	SW480 rereplic	MCF10A rerep
COc1ccc(OC)c(S(=O)(=O)NC2CC(=O)N(c3cccc(F)c3)C2)c1 (configuration not stated)	i	18%	-4%	i	6.5µM*	-13%
Cc1ccc(-c2noc(CCC(=O)Nc3ccc(F)cc3Cl)n2)cc1	.	-20%	.	.	.	.
O=C(Cn1c(=O)n(-c2ccccc2)c(=O)c2c3c(sc21)CCCC3)Nc1ccc(F)cc1F	i	17%	.	i	.	.
NC(=O)c1c(NC(=O)C2CCCO2)sc2c1CCCC2 (configuration not stated)	15µM*!	?	-4%	i	-5%	1%
Cc1[nH]nc(-c2ccc(O)c(C)c2O)c1-c1cnn(-c2ccccc2)c1	16µM*	-5%	-2%	i	0%	77%
O=C(O)c1cccc(N/N=C/C2=C(Cl)c3cc(Cl)ccc3SC2)c1	?	-39%	-2%	i	-1%	8.2µM*
C=CCN(CC=C)c1cnn(-c2nc3ccccc3[nH]2)c(=O)c1Cl	4.1µM*	9%	-3%	i	13%	29%
CCOC(=O)c1ccc(S(=O)(=O)NCC(c2ccc(N(C)C)cc2)c2c[nH]c3ccccc23)cc1 (configuration not stated)	?	-28%	3%	i	-3%	0%
CC(C)Cn1c(N)c(C(=O)COC(=O)CC23CC4CC(CC(C4)C2)C3)c(=O)n(C)c1=O	?	-10%	-6%	?	2%	12µM*
Cc1cc2oc(=O)cc(CN3CCN(S(=O)(=O)/C=C/c4ccccc4)CC3)c2cc1C	2.6µM*	-2%	-1%	i	15%	3%
CCOC(=O)c1cc(-c2ccccc2)n(CCC(=O)NCCc2ccccc2)c1C	.	-14%	.	.	.	.
CCCN1CNc2c(c(=O)[nH]c(=S)n2CCc2ccc(Cl)c(Cl)c2)C1	.	12%	.	.	.	.
COc1ccc(C)cc1NS(=O)(=O)c1ccc2c3c(cccc13)C(=O)N2	?	-94%	.	i	.	.
O=[N+]([O-])c1ccc(Sc2nnnn2-c2ccccc2)c(Cl)c1	?	-2%	-1%	?	?	4.1µM*
COc1ccc(C(=O)CSc2nnc(-c3cccnc3)n2Cc2ccco2)cc1	i	3%	-7%	i	-3%	-2%
COc1ccc(C(=O)N/N=C(\C)c2ccccn2)cc1OC	2.3µM*	0%	-8%	?	?	?
COc1ccc(-n2c(SCc3nnc(-c4ccccc4)o3)nnc2-c2ccccc2)cc1	2.3µM*	-41%	-12%	i	-15%	17%
Cc1cccc(Nc2c(-c3cccs3)nc3nc(C)cc(C)n23)c1	i	-24%	.	i	.	.
O=C(Nc1ccc2c(c1)OCCO2)N1CCN(c2ccc(F)cc2)CC1	21µM*	14%	-2%	?	2%	10%
COC(=O)c1c(C)[nH]c(C(=O)C(C)OC(=O)C2=NNC(=O)CC2)c1C (configuration not stated)	5.8µM*	-38%	-6%	?	-9%	-1%
CCOC(=O)c1c(NC(=O)C2=C(C)NC(=S)NC2c2ccc(C)cc2)sc(C)c1C (configuration not stated)	21µM*	-29%	-1%	?	2%	?
Cc1nc2sc(C(=O)Nc3ccccc3Cc3ccccc3)c(C)c2c(=O)[nH]1	?	2%	3%	i	-7%	5.8µM*
COc1ccc(C2C(C#N)=C(N)Oc3cc(N)ccc32)cc1 (configuration not stated)	i	26%	37%	i	-9%	14%
N#Cc1c(NC(=O)c2ccccc2)sc2c1CCC2	4.6µM*	-16%	-1%	16µM*	10µM*	?
CN1CCN(C2=C(Cl)C(=O)N(CCc3ccccc3)C2=O)CC1	i	-2%	-12%	i	1%	13%
SMILES	KB-V1 cytotox	RGS4 inhibitor	TSG101-PTAP inh	KB-3-1 tox	SW480 rereplic	MCF10A rerep
NC(=S)N=Nc1c(O)n(Cc2ccc(Br)cc2)c2ccccc12	4.6µM*	-29%	2%	3.3µM*	8.2µM*	5.8µM*
NNC(=O)CS(=O)(=O)c1ccc(Cl)cc1	i	15%	1%	i	8%	-1%
COc1ccc(C(=O)N2CCN(c3nc(C4CC4)nc4sc(C)c(C)c34)CC2)cc1	23µM*	-6%	-11%	?	14%	?
COc1ccccc1N1CCN(C(=O)c2[nH]c(C(F)(F)F)nc2-c2ccccc2)CC1	?	.	.	5.8µM*	.	.
N#CC1=C(N)Oc2cc(Nc3ccccc3)ccc2C1c1ccncc1 (configuration not stated)	i	-2%	0%	?	16µM*	?
CCC1=NN2C(=N)/C(=C/c3cc(C)n(Cc4ccccc4)c3C)C(=O)N=C2S1	i	-22%	-2%	i	-2%	?
CCOc1cccc(CC(=O)N2CCc3c([nH]c4ccccc34)C2c2ccc(C)cc2)c1OCC (configuration not stated)	.	2%	.	.	.	.
COc1ccc(CCNc2nc3c(c(=O)n(C)c(=O)n3C)n2Cc2ccc(F)cc2)cc1OC	2.1µM*	-35%	.	18µM*	.	.
COc1ccc(Oc2ccc(C(F)(F)F)cc2NC(=O)c2ccc(F)cc2)cc1	i	-12%	0%	i	1%	-2%
CC(=O)C1=C(C)NC(SCC(=O)c2ccc(Cl)cc2Cl)=C(C#N)C1c1ccco1 (configuration not stated)	i	-41%	-4%	i	0%	-7%
CCN1CCN(c2cc(C)c3cc(NC(=O)/C=C/c4cccc(Cl)c4)ccc3n2)CC1	?	-2%	.	?	.	.
N#C/C(=N\Nc1ccc(F)cc1)C(=O)C1CC1	i	17%	-6%	i	22%	?
CC1=C(CC(=O)c2ccc(Cl)cc2)C(=O)c2ccccc2C1=O	16µM*	-29%	1%	?	4.1µM*	4.1µM*
O=C1C2C3C=CC(C3)C2C(=O)N1c1n[nH]c(CCc2ccccc2)n1 (configuration not stated)	i	-2%	-3%	i	-4%	6%
Nc1nc(-c2ccc(-n3nncc3-c3ccco3)cc2)cs1	i	-31%	-14%	i	21%	23µM*
COc1ccc2c(C)c(CCC(=O)NCCc3ccccc3OC)c(=O)oc2c1	?	14%	.	i	.	.
Cc1cc(NC(=O)CSc2ccc(-c3nc4cc(C)c(C)cc4[nH]3)cn2)no1	?	7%	-3%	i	?	0.18µM*
NC(=O)c1ccc(NC(=O)COC(=O)c2c3c(nc4ccccc24)/C(=C\c2cccs2)CCC3)cc1	i	13%	1%	i	21µM*	23µM*
CCOC(=O)c1ccc(-n2ccnc2)c(NC(=O)c2cccc(Br)c2)c1	i	-1%	0%	i	-1%	1%
O=C(C1=C[C@H](c2ccc(Br)cc2)C[C@H](OCCCCO)O1)N1CCN(Cc2ccc3c(c2)OCO3)CC1	?	-9%	-3%	i	-18%	18µM*
COn1c(SCc2cccc(Cl)c2)nc2ccccc2c1=O	16µM*	3%	-6%	?	1%	18%
Cc1ccc(NC(=O)CCn2c(=O)c3cccn3c3ccccc32)c(Cl)c1	.	38%	.	.	.	.

Assay outcomes (PubChem BioAssay)
